Results on 40 targets are retold here after the supplement of paper PMC11001985.

UniProt O00468, sequence (O00468 whole entry): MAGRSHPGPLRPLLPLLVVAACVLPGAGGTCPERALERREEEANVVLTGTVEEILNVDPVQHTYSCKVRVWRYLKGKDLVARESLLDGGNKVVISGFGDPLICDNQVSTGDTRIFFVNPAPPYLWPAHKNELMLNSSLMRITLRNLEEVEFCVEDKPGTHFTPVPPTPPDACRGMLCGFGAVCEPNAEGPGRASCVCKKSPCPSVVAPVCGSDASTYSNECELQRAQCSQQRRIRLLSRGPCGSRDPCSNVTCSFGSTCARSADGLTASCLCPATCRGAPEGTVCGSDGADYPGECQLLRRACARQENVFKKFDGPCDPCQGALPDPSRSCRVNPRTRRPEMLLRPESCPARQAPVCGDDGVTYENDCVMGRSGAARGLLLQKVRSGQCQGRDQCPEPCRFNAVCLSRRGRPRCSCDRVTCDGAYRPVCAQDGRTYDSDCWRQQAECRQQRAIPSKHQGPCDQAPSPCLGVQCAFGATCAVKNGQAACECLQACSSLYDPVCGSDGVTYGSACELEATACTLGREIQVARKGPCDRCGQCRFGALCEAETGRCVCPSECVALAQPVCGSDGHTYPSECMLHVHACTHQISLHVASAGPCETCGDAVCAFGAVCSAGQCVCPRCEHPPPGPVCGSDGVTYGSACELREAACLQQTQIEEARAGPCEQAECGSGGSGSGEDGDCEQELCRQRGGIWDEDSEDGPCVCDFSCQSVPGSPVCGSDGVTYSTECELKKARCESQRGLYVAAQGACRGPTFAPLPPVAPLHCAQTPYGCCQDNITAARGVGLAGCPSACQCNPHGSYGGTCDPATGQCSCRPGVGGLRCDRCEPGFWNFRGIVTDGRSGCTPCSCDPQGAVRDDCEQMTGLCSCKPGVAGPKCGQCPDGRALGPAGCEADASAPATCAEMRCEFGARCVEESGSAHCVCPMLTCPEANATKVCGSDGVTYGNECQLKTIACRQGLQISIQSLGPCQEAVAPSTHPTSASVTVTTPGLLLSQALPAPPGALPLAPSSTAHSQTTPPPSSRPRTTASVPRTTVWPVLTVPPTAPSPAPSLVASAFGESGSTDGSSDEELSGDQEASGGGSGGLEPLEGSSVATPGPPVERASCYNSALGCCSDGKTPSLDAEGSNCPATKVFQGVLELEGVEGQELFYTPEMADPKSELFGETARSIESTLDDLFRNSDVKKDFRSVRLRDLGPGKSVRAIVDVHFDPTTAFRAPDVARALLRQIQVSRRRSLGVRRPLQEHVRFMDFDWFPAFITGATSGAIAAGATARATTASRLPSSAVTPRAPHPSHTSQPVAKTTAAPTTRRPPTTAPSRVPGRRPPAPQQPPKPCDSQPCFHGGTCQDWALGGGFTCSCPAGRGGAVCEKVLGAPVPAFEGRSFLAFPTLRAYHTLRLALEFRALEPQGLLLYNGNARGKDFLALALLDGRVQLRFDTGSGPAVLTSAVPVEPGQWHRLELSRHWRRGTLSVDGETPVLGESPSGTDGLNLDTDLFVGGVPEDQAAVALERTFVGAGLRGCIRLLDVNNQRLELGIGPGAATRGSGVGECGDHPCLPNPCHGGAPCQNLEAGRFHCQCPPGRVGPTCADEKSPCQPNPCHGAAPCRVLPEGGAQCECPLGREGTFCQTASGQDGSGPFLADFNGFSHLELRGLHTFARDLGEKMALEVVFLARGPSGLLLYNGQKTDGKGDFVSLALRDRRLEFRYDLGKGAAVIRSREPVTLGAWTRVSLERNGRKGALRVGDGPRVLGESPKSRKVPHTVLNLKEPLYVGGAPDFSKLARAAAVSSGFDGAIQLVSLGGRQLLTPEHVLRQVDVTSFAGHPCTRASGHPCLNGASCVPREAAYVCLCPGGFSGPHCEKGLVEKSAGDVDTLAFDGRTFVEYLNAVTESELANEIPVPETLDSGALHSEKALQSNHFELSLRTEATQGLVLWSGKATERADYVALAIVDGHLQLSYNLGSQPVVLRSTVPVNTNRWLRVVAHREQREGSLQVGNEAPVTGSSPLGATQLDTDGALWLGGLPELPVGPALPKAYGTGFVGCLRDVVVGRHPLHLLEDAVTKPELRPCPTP
UniProt P10809, sequence (P10809 whole entry): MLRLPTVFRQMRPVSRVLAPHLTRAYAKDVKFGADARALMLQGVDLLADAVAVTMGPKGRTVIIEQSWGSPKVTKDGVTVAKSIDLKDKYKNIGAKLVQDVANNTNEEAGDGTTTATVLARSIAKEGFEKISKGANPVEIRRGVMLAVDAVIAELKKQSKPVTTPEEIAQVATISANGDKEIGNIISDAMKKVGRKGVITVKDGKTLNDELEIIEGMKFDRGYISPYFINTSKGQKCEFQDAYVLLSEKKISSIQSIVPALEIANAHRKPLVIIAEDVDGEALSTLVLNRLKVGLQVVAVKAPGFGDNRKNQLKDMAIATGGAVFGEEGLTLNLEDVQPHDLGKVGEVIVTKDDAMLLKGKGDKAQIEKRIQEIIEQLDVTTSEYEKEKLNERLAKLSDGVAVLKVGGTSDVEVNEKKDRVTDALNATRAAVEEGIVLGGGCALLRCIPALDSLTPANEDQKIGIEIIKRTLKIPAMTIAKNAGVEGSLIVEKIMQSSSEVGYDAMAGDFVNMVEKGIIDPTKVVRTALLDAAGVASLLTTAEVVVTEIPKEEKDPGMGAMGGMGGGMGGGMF
UniProt P29401, sequence (P29401 whole entry): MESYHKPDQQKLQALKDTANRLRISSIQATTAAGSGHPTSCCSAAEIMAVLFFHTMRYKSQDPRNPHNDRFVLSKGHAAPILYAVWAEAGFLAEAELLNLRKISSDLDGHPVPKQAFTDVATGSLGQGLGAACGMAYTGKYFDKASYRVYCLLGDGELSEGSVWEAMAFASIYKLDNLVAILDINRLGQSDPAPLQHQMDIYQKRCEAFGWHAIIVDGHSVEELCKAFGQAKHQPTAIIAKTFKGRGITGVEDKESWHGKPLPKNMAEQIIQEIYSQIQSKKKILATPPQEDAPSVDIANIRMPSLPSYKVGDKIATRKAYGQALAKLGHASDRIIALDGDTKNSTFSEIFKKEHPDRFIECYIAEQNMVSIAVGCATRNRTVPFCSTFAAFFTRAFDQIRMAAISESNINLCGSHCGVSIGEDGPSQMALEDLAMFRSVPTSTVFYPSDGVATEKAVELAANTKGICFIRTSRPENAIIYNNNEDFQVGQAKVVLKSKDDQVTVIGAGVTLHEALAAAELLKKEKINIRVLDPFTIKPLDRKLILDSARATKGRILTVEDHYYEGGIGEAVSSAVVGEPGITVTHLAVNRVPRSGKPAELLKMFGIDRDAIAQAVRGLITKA
UniProt P16144, sequence (P16144 whole entry): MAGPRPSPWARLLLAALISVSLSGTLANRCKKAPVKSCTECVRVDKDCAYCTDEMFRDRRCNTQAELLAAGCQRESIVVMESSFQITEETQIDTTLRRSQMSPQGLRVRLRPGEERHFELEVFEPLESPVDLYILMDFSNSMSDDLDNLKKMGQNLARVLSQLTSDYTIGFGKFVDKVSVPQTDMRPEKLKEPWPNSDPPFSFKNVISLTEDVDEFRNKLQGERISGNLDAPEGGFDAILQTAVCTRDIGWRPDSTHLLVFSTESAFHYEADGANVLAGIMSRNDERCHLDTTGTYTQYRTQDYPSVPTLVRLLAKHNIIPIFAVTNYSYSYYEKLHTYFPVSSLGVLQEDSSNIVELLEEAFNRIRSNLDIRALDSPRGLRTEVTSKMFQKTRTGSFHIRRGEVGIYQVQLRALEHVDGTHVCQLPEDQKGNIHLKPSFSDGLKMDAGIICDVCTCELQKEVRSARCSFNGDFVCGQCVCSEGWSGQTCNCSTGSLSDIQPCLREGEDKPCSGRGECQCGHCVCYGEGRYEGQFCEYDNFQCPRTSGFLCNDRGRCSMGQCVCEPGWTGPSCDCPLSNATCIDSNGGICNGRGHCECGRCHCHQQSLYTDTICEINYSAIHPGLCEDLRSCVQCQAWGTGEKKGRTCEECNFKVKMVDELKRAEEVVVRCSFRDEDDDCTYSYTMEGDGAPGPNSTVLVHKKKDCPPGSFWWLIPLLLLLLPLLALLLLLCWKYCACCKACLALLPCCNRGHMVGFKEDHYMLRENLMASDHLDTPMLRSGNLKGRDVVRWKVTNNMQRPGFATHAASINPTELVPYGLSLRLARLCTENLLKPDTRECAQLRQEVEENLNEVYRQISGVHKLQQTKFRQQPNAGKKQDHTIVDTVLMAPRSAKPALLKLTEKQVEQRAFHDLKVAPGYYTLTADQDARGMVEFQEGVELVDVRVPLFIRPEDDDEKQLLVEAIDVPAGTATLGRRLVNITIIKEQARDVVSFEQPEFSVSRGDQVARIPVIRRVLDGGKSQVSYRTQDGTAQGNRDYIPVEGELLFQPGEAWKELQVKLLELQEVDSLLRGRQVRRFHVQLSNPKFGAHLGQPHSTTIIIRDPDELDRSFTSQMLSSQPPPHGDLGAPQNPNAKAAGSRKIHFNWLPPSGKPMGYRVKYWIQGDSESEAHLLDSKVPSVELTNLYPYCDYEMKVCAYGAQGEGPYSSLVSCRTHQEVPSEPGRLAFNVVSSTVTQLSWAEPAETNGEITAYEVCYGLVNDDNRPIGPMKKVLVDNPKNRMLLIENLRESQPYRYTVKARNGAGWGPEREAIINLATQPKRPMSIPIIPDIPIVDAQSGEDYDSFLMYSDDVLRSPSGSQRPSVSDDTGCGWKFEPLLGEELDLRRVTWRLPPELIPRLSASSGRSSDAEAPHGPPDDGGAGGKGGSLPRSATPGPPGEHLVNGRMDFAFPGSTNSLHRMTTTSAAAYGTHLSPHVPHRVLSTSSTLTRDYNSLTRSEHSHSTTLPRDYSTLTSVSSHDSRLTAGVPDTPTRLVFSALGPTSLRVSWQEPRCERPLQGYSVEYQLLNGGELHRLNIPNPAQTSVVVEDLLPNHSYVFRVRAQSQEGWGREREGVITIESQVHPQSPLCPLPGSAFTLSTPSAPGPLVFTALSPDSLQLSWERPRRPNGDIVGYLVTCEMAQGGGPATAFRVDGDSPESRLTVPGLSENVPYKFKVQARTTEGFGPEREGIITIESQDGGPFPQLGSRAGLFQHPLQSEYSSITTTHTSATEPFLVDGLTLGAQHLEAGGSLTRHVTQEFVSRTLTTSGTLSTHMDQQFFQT

Compound in the test: C#CCNC(=O)CCSSCCC(=O)NCCc1ccc(C=O)c(C=O)c1
The test can be described thus: lysine labeling ratio R10:1 (500 µM / 50 µM probe), SILAC-ABPP in living cells; higher = lower intrinsic lysine reactivity toward the probe, active = 2 or less. The conditions noted are these: HeLa; probe concentrations 500 vs 50 µM. The procedure:
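Living HeLa cells (SILAC light/heavy) in PBS at room temperature were labeled with 50 µM versus 500 µM of the lysine-reactive, reductant-cleavable probe OPA-S-S-alkyne (SILAC labeling time not stated). Probe-modified peptides were CuAAC-biotinylated, captured on neutravidin and eluted with DTT/IAA, then quantified by LC-MS/MS. R = median peptide ratio per lysine (500/50 µM), combined over 3 forward and 3 reverse SILAC replicates. Ratios are capped at 20; R < 2 = hyper-reactive.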
Regarding “IDH2 (lysine site: K384) (UniProt P48735)”, the “lysine labeling ratio R10:1” value was 3.48 (inactive).
In the case of “SLC3A2 (lysine site: K299) (UniProt P08195)”, the “lysine labeling ratio R10:1” value is 6.33 (inactive).
Turning to “EPPK1 (lysine site: K2707) (UniProt P58107)”, the “lysine labeling ratio R10:1” value is 3.42 (inactive).
To MSN (lysine site: K64) (UniProt P26038) belongs 1.22 (active); to “SPTBN1 (lysine site: K997) (UniProt Q01082)”, 2.87 (inactive); to “HSPD1 (lysine site: K96) (UniProt P10809)”, 3.85 (inactive).
To “FRAS1 (lysine site: K2521) (UniProt Q86XX4)” belongs 2.03 (inactive); to “FLNA (lysine site: K523) (UniProt P21333)”, 3.84 (inactive).
To UniProt P62269 (lysine site: K137) belongs 3.21 (inactive); to “HNRNPL (lysine site: K302) (UniProt P14866)”, 1.66 (active).
For the target “ACTN4 (lysine site: K66) (UniProt O43707)”, the “lysine labeling ratio R10:1” value was 4.43 (inactive).
To UniProt Q9NYQ6 (lysine site: K316) belongs 3.81 (inactive); to UniProt P16144 (lysine site: K510), 2.83 (inactive); to “SPTAN1 (lysine site: K1432) (UniProt Q13813)”, 0.77 (active).
Then “IMPDH2 (lysine site: K511) (UniProt P12268)”, with 3.35 (inactive); and “CD70 (lysine site: K93) (UniProt P32970)”, with 3.66 (inactive).
To “SLC25A13 (lysine site: K408) (UniProt Q9UJS0)” belongs 2.67 (inactive); to “TCP1 (lysine site: K400) (UniProt P17987)”, 2.68 (inactive).
In the case of “SCFD1 (lysine site: K572) (UniProt Q8WVM8)”, the “lysine labeling ratio R10:1” value was 2.58 (inactive).
On to “AGRN (lysine site: K383) (UniProt O00468)”, for which the “lysine labeling ratio R10:1” value is 12.9 (inactive).
As for “FKBP4 (lysine site: K390) (UniProt Q02790)”, the “lysine labeling ratio R10:1” value is 3.84 (inactive).
Regarding “BASP1 (lysine site: K149) (UniProt P80723)”, the “lysine labeling ratio R10:1” value is 3.54 (inactive).
Take “IGSF3 (lysine site: K191) (UniProt O75054)”: the “lysine labeling ratio R10:1” value was 4.16 (inactive).
In the case of “MET (lysine site: K595) (UniProt P08581)”, the “lysine labeling ratio R10:1” value is 1.67 (active).
Take UniProt P55072 (lysine site: K754): the “lysine labeling ratio R10:1” value was 2.84 (inactive).
Then UniProt Q99623 (lysine site: K200), with 2.34 (inactive).
Consider “HSPA9 (lysine site: K394) (UniProt P38646)”, for which the “lysine labeling ratio R10:1” value was 3.32 (inactive).
Then “HSD17B10 (lysine site: K105) (UniProt Q99714)”, with 2.63 (inactive).
To UniProt O60245 (lysine site: K810) belongs 0.802 (active).
To “EPHB2 (lysine site: K158) (UniProt P29323)” belongs 2.25 (inactive); to “TKT (lysine site: K352) (UniProt P29401)”, 6 (inactive).
As for “SHMT2 (lysine site: K103) (UniProt P34897)”, the “lysine labeling ratio R10:1” value is 4.3 (inactive).
Then UniProt P46781 (lysine site: K30), with 1.01 (active); and “SMOC1 (lysine site: K223) (UniProt Q9H4F8)”, with 4.99 (inactive).
For the target “AGRN (lysine site: K1198) (UniProt O00468)”, the “lysine labeling ratio R10:1” value is 3.68 (inactive).
With UniProt P60866 (lysine site: K59), the “lysine labeling ratio R10:1” value was 2.02 (inactive).
Regarding “ALDOA (lysine site: K42) (UniProt P04075)”, the “lysine labeling ratio R10:1” value was 3 (inactive).
Then “CDH13 (lysine site: K185) (UniProt P55290)”, with 4.74 (inactive); and “NEGR1 (lysine site: K180) (UniProt Q7Z3B1)”, with 1.72 (active).
Then UniProt P62277 (lysine site: K9), with 2.44 (inactive).
